# Assay outcomes as filed in PubChem.
# Sampled rows, rich in hits. Any-hit rate of the full collection: about 7.4%.
# NPC1 prom act – qHTS Assay for NPC1 Promoter Activators; Huh7 NPC1 promoter luciferase reporter, 24 h; Potency, µM (series often up to 9.22 µM), inactives show top-dose activation, actives largely listed as activators; hit rate 2.4% among 320,000; AID 485313, 2010; note: % of control where 0% means no effect; nearly all actives have a fitted effect of over 60% in size
#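 Luminescence read-out of NPC1 promoter-driven luciferase in stably transfected Huh7 cells; compounds delivered in DMSO and left 24 h at 37C, 5% CO2, qHTS titration format.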
# SMN2 splice enh – qHTS Assay for Enhancers of SMN2 Splice Variant Expression; AID 1458, 2008; hit rate 2.8% among 210,000; Potency, µM (series often up to 46.1 µM), for inactives: at the top dose activity change, positive = activation, actives largely listed as activators; HEK293 SMN2-luciferase splicing reporter, luminescence, 30-36 h; note: % of control where 0% means no effect; nearly all actives have a fitted effect of over 55% in size
#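 HEK293 cells carry an SMN2 minigene-luciferase reporter in which exon 7 inclusion puts luciferase in frame. Cells were seeded at 2000 cells/well, attached for 10-12 hours, then exposed to compounds for 30-36 hours at 37C before ONE-Glo luminescence.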
# ELG1 genotox – qHTS screen for small molecules that induce genotoxicity in human embryonic kidney (HEK293T) cells expressing luciferase-tagged ELG1; HEK293T ELG1-luciferase reporter, luminescence, 16 h; Potency, µM (highest dose often 46 µM), inactives show at the top dose activity change, positive = activation, actives largely listed as activators; hit rate 1.3% among 330,000; note: % of control where 0% means no effect; nearly all actives have a fitted effect of over 60% in size
#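 Genotoxicity was scored as increased ELG1-luciferase reporter signal, measured by ONE-Glo luminescence (30 min, room temperature). Compound or vehicle exposure of the HEK293T reporter cells lasted 16 hr at 37°C.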
# Rab9 prom act – qHTS Assay for Rab9 Promoter Activators | Huh7 Rab9 promoter-luciferase reporter, luminescence, 24 h | Potency, µM (top dose mostly 9.22 µM), for the others: at the top dose activation, negative = inhibition, most hits filed as activators | hit rate 2.8% among 320,000 | AID 485297, 2010; note: % of control where 0% means no effect; nearly all actives have a fitted effect of over 60% in size
#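 Luminescence read-out: Huh7 cells stably expressing Rab9-luciferase, treated 24 h with compound at 37 °C, then lysed with luciferase reagent for 10 min at ambient before reading.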
# FLuc modulator – qHTS profiling assay for firefly luciferase inhibitor/activator using purifed enzyme and Km concentrations of substrates (counterscreen for miR-21 project); hit rate 6.9% among 360,000; purified FLuc, Km substrates, luminescence inhibition; Luciferin 4-monooxygenase (Photinus pyralis), P08659; Potency, µM (titrated, usually from 57.5 µM), for inactives: at the top dose activity change, negative = inhibition, most hits filed as inhibitors;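 note: plate controls were vehicle for no effect and reference inhibitor for full effect; nearly all actives have a fitted effect of over 55% in size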
# Target sequence (P08659 whole entry, looked up): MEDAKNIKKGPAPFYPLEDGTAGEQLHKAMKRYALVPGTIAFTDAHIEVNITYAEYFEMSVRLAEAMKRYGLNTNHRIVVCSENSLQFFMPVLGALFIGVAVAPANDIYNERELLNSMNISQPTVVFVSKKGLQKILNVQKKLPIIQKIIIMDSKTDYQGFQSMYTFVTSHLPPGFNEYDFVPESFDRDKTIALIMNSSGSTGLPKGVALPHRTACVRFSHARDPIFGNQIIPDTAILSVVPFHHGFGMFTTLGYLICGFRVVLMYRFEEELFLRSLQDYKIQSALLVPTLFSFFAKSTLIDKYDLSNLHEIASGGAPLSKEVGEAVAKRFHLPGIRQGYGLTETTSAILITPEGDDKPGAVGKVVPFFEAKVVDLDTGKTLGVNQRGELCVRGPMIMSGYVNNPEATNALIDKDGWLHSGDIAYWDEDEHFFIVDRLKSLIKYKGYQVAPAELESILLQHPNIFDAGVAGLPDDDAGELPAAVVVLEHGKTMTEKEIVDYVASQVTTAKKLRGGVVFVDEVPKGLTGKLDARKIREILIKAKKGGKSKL
#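 Purified P. pyralis luciferase, 10 nM final, with Km-level 10 uM D-luciferin and 10 uM ATP in 50 mM Tris acetate pH 7.5, 10 mM Mg acetate, 0.01% Tween-20, 0.05% BSA; 6-point qHTS titration about 60 µM downward; luminescence read.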
# * marks the source's active call; other numbers are inactive results; ? = inconclusive; . = no result given; [ ] = another dose, or the depositor's remark. Calls come from the whole dose curve; as a rule, active = well fitted curve in the direction sought with a large enough effect; inconclusive = small, poorly fitted or top-dose-only effect, or another doubt; inactive = no such curve, though single readings can be large; an effect the other way counts as inactive or inconclusive. Potency is the fitted concentration of half-maximal effect.
SMILES,NPC1 prom act,SMN2 splice enh,ELG1 genotox,Rab9 prom act,FLuc modulator
O=C(N/N=C/c1ccc(OC(=O)c2cccs2)cc1)c1ccccn1,2.5µM*,.,7.3µM*,3.2µM*,1.5µM*
C=CCn1c(=O)/c(=C/c2ccc(F)cc2)s/c1=C(\C#N)c1nnc2n1CCCCC2,1%,.,-5%,2%,1%
COc1ccc(NC(=O)Cc2nnc(SCC(=O)Nc3nccs3)n2C)cc1,7%,.,2%,4%,15µM*
CCOc1ccc2nc3sc(C(=O)N4CCOCC4)c(N)c3cc2c1,0.56µM*,1.3µM*,2%,0.56µM*,1.5µM*
O=C(N/N=C(\c1ccccc1)c1ccccn1)c1cccc([N+](=O)[O-])c1,-25%,-108%,?,-7%,0%
COc1ccc(-c2cc(C(=O)OCC(=O)NC3CC3)c3ccccc3n2)cc1,14%,.,3%,23%,3.8µM*
COc1ccc(C(=O)/C=C2/C(=O)Nc3ccccc32)c(OC)c1,1%,.,-5%,0%,8.5µM*
CSc1ccc(CCNC(=O)CN2C(=O)COc3ccc(S(=O)(=O)N4CCCC4)cc32)cc1,.,-8%,.,.,-10%
Br/C(=N\Nc1nn[nH]n1)c1ccncc1,.,-11%[9.22 µM],.,.,.
CCOc1ccc(NC(=O)c2csc3c2CCCC3)cc1,2.2µM*,11µM*,?,3.5µM*,2.7µM*
CC(C)(C)n1cnc2cc(NCc3cccs3)ccc21,?,8.9µM*,20%,?,12µM*
CC(C)NC(=O)NC(=O)COc1ccc(Br)cc1Br,1µM*,2.5µM*,3.3µM*,2µM*,1.2µM*
CN=c1scc(C)n1/N=C/c1ccc(O)cc1O,0.45µM*,4.5µM*,?,0.71µM*,0.43µM*
COC(=O)c1ccccc1NC(=O)COC(=O)c1ccco1,-3%,-27%,0%,-1%,6%
c1ccc(-c2csc(Nc3cccnc3)n2)nc1,?,?,?,?,19µM*
COC(=O)C1=NN(C(=O)c2ccc(Cl)cc2)C(O)(c2ccccc2)C1 (stereo unspecified),-1%,-18%,1%,2%,21µM*
Cn1c(C(=O)NCCN2CCOCC2)cc2sccc21,2%,-18%,1%,15%,3%
Cc1ccc(S(=O)(=O)N2CCOCC2)cc1C(=O)Nc1ccc(-c2cn3ccsc3n2)cc1,-1%,-49%,-9%,-3%,?
COc1ccc2cc(-c3ccn[nH]3)ccc2c1,2.2µM*,.,5.8µM*,1.8µM*,1.3µM*
CC(=O)Nc1ccc2c(c1)OCCOCCOc1cc(NC(C)=O)ccc1OCCO2,0%,.,-6%,8%,5%
CC(C)c1nnc(NC(=O)Cc2cccs2)s1,-1%,-12%,4%,1%,2%
COc1cccc(C(=O)Nc2cccc(NC(C)=O)c2)c1,-5%,-1%,3%,-1%,?
Cc1ccccc1NC(=O)c1cc(=O)c2ccccc2o1,3%,-3%,2%,15%,-15%
CN(C(=O)c1ccco1)c1nnc(C23CC4CC(CC(C4)C2)C3)s1,?,16µM*,?,?,9.5µM*
Cc1ccc(NC(=O)Nc2cc(C)on2)cc1,?,?,-6%,?,15µM*
SMILES,NPC1 prom act,SMN2 splice enh,ELG1 genotox,Rab9 prom act,FLuc modulator
COc1ccc(-c2nnc(SCC(=O)NC3CCCCC3)nc2-c2ccc(OC)cc2)cc1,.,.,.,.,4%
CCN(CC)C(=O)Cn1c(=O)n(CCCCCC(=O)NCc2ccc(C)cc2)c(=O)c2sccc21,.,-7%,.,.,2%
Cc1ccc(NC(=O)Nc2ccc3c(c2)N(C)C(=O)CS3)nc1,0%,?,9%,4%,-3%
CCc1cc2c(cc3c(=O)n(CC(=O)N4CCCCC4)ncn32)s1,.,.,.,.,-1%
CCCc1ccc(OCc2ccc(C(=O)Nc3ccccc3C(=O)OC)o2)cc1,.,?,.,.,19µM*
COc1cccc(CN(C)Cc2c(O)ccc3ccccc23)c1,3%,.,0%,0%,11µM*
COc1ccc(C(=O)/C=C/c2cc(C(=O)O)cc3c2OCOC3)c(O)c1,-1%,.,16%,-3%,1.7µM*
CC1=c2c(oc3cc(O)c(Nc4c(C)cc(O)cc4O)c(C)c23)=CC(=O)C1=Nc1c(C)cc(O)cc1O,.,-22%[9.22 µM],.,.,.
CC(C)c1ccc(NC(=O)COc2ccc(C3SCCS3)cc2)cc1,1%,.,0%,-1%,-3%
COc1ccc(-n2cnc3cc(NS(=O)(=O)c4ccc(C)cc4)ccc32)cc1,-4%,-20%,3%,-6%,0%
O=C(Nc1ccccc1C(=O)OCc1cc(=O)n2ccsc2n1)c1cccc(F)c1,.,.,.,.,-4%
COc1cc(C(=O)Nc2cccc(C(C)=O)c2)cc(OC)c1OC,-2%,.,1%,-3%,-24%
Cc1nc(N2CCOCC2)c2c(C(=O)NCCc3ccccc3)c(C)oc2n1,.,.,.,.,-10%
CCc1ccc(C(=O)Cn2ccsc2=N)cc1,1.6µM*,.,?,0.71µM*,1.3µM*
Cc1ccc(NC(=S)N2CCSC2c2cccs2)cc1 (stereo unspecified),3%,-11%,11%,0%,15µM*
COc1ccc(Cl)cc1Nc1nc2ccc(C(=O)c3ccccc3)cc2n2cnnc12,.,.,.,.,-1%
Fc1ccc2nc(N3CCCC3)sc2c1,2.2µM*,13µM*,?,?,12µM*
COc1ccc(OCC(=O)c2c[nH]c3ccccc23)cc1,?,26%,18%,?,3.8µM*
COc1ccc(CN(C(=O)c2ccc(C)cc2)c2cccc(N)c2)cc1,-4%,.,-3%,1%,-7%
CCn1c(=O)c2cc(C(=O)NCCc3cc(OC)ccc3OC)sc2c2ccccc21,.,-1%,.,.,-10%
Cc1cc(NCc2ccc(Cl)cc2)n2cnnc2n1,.,-51%,.,.,0%
O=C(Nc1cccnc1)c1cc(F)c(F)cc1Cl,-4%,0%,-3%,-9%,-1%
CCCCN(C)CCNC(=O)c1nn(-c2ccc(OC)c(Cl)c2)c(=O)c2c1c1ccccc1n2C,.,-2%,.,.,3%
O=C(NCCc1nc2ccccc2[nH]1)c1ccc(F)cc1,-4%,.,-2%,-1%,11%
COc1ccc2c(c1)O/C(=C\c1sccc1C)C2=O,?,?,18µM*,?,0.17µM*
CCCC(=O)c1ccc(N2CCC(C)CC2)c(F)c1,2%,?,?,25%,9.5µM*
O=C(c1cccn1-c1nnc(N2CCCC2)s1)N1CCN(c2ccc(F)cc2)CC1,.,.,.,.,4%
CCC1(O)CC2CN(CCc3c([nH]c4ccccc34)[C@@](C(=O)OC)(c3cc4c(cc3OC)N(C)C3[C@]45CCN4CC=C[C@@](CC)([C@@H](OC(C)=O)[C@]3(O)C(=O)OC)[C@H]45)C2)C1 (stereo partly specified),-23%[46.1 µM],-45%,.,-39%[46.1 µM],.
CC(C)CC(=O)Nc1ccc(-c2nnn(CC(=O)NCc3ccco3)n2)cc1,?,?,?,?,11µM*
Cc1ccccc1C(=O)NC(=S)Nc1sc2c(c1C#N)CCCC2,-2%,-4%,0%,-1%,19µM*
